{"source": "PubChem BioAssay (NCATS)", "note": "Records with an inconclusive call do not appear. A call without a number means that no potency is given here. Calls of active or inactive are those of the source. Calls come from the whole dose curve; tested in HEK293 reporter line."}
{"assay": "qHTS for Inhibitors of the Functional Ribonucleoprotein Complex (vRNP) of Lassa (LASV) Arenavirus: LASV Primary Screen - GLuc reporter signal (AID 1347082); note: nearly all actives have a fitted effect of over 60% in size", "conditions": "LASV minigenome vRNP, Gaussia luciferase reporter; series mostly up to 57.5 µM; activity change, negative = inhibition: at the top concentration"}
{"smiles": "O=C(O)CCNC(=O)c1ccc(N=Nc2ccc(O)c(C(=O)O)c2)cc1", "Potency": "inactive"}
{"smiles": "CNCCCN1c2ccccc2CCc2ccccc21", "Potency": "inactive"}
{"smiles": "CCN(CC)CCCC(C)Nc1ccnc2cc(Cl)ccc12", "note": "(configuration not stated)", "Potency": "inactive"}
{"smiles": "NC(=O)N/N=C/c1ccc([N+](=O)[O-])o1", "activity change, negative = inhibition": "-0.242% (inactive)"}
{"smiles": "CC1Cc2ccccc2N1NC(=O)c1ccc(Cl)c(S(N)(=O)=O)c1", "note": "(configuration not stated)", "Potency": "inactive"}
{"smiles": "CC(C)C(=O)Nc1ccc([N+](=O)[O-])c(C(F)(F)F)c1", "Potency": "inactive"}
{"smiles": "Cc1nc2n(c(=O)c1CCN1CCC(c3noc4cc(F)ccc34)CC1)CCC[C@H]2O", "activity change, negative = inhibition": "9.04% [at 24.7 µM] (inactive)"}
{"smiles": "CN(C)CC/C=C1\\c2ccccc2COc2ccccc21", "Potency": "inactive"}
{"smiles": "CCOC(=O)C1=C(C)NC(C)=C(C(=O)OC)C1c1cccc(Cl)c1Cl", "note": "(configuration not stated)", "Potency": "inactive"}
{"smiles": "O=C1CCc2cc(OCCCCc3nnnn3C3CCCCC3)ccc2N1", "Potency": "inactive"}
{"smiles": "O=C(O)COCCN1CCN(C(c2ccccc2)c2ccc(Cl)cc2)CC1", "note": "(configuration not stated)", "Potency": "inactive"}
{"smiles": "O=c1c(O)c(-c2ccc(O)c(O)c2)oc2cc(O)cc(O)c12", "Potency": "inactive"}
{"smiles": "CC[C@]1(O)C[C@H]2CN(CCc3c([nH]c4ccccc34)[C@@](C(=O)OC)(c3cc4c(cc3OC)N(C=O)[C@H]3[C@@](O)(C(=O)OC)[C@H](OC(C)=O)[C@]5(CC)C=CCN6CC[C@]43[C@@H]65)C2)C1", "activity change, negative = inhibition": "-20.6% (inactive)"}
{"smiles": "Cn1cnc2c(F)c(Nc3ccc(Br)cc3Cl)c(C(=O)NOCCO)cc21", "activity change, negative = inhibition": "-0.713% (inactive)"}
{"smiles": "CC(COc1ccccc1)N(CCCl)Cc1ccccc1", "note": "(configuration not stated)", "Potency": "inactive"}
{"smiles": "O=C1Nc2ccc(Cl)cc2[C@@](C#CC2CC2)(C(F)(F)F)O1", "activity change, negative = inhibition": "-15.6% (inactive)"}
{"smiles": "CNCCC(Oc1ccc(C(F)(F)F)cc1)c1ccccc1", "note": "(configuration not stated)", "Potency": "inactive"}
